PubChem BioAssay (EPA / NIEHS)
The source made the active and inactive calls. The calls were made as follows: active = hit-call score of the fitted dose curve at least 0.9, where 1 is the maximum; inactive = score below 0.9.

Experiments:
[1] = read-out: Human Leukocyte Antigen - DR isotype (HLADR), HLA-DRA (gene 3122); test: BSK_BE3C_HLADR: BioMAP Diversity Plus: BE3C Assay for Human Leukocyte Antigen - DR isotype (HLADR) Biomarker Activity (AID 2283032); conditions: primary human bronchial epithelial cells; actives raise or lower the signal
In short: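 Human primary bronchial epithelial cells in the BE3C system were exposed to chemicals for 24 h, after which HLA-DR levels were quantified by ELISA. Activity was fitted bidirectionally, gain or loss of signal, against DMSO as negative control and baseline.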

[2] = read-out: Vascular cell adhesion molecule 1 (VCAM1), VCAM1 (gene 7412); test: BSK_4H_VCAM1: BioMAP Diversity Plus: 4H Assay for Vascular cell adhesion molecule 1 (VCAM1) Biomarker Activity (AID 2283033); conditions: primary human endothelial cells (HUVEC); actives raise or lower the signal
In short: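 Primary human umbilical vein endothelial cells were exposed to chemicals for 24 h, after which VCAM-1 was quantified by ELISA. Responses were fitted bidirectionally against DMSO as negative control and activity baseline.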

[3] = read-out: Interferon-gamma inducible Protein 10 (IP10), CXCL10 (gene 3627); test: BSK_BE3C_IP10: BioMAP Diversity Plus: BE3C Assay for Interferon-gamma inducible Protein 10 (IP10) Biomarker Activity (AID 2283034); conditions: primary human bronchial epithelial cells; actives raise or lower the signal
In short: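 Human primary bronchial epithelial cells were exposed to chemicals for 24 hours, after which IP-10 levels were measured by ELISA. Data were fitted bidirectionally against DMSO, which served as the negative control and activity baseline.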

[4] = read-out: Monokine induced gamma interferon (MIG), CXCL9 (gene 4283); test: BSK_BE3C_MIG: BioMAP Diversity Plus: BE3C Assay for Monokine induced gamma interferon (MIG) Biomarker Activity (AID 2283035); conditions: primary human bronchial epithelial cells; actives raise or lower the signal
In short: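 ELISA read-out of MIG in human lung bronchial epithelial primary cultures, 24 h post-dosing. Bidirectional curve fit vs DMSO baseline.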

[5] = read-out: Transforming growth factor beta 1 (TGFb1), TGFB1 (gene 7040); test: BSK_BE3C_TGFb1: BioMAP Diversity Plus: BE3C Assay for Transforming growth factor beta 1 (TGFb1) Biomarker Activity (AID 2283036); conditions: primary human bronchial epithelial cells; actives raise or lower the signal
In short: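 Human primary bronchial epithelial cells (BE3C system) were dosed with chemical and TGF-b1 levels measured by ELISA at 24 h. Activity was fitted bidirectionally relative to DMSO negative control as baseline.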

[6] = read-out: Plasminogen activator inhibitor-1 (PAI1), SERPINE1 (gene 5054); test: BSK_BE3C_PAI1: BioMAP Diversity Plus: BE3C Assay for Plasminogen activator inhibitor-1 (PAI1) Biomarker Activity (AID 2283037); conditions: primary human bronchial epithelial cells; actives raise or lower the signal
In short: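 Human primary bronchial epithelial cells were exposed to chemical for 24 h, then PAI-1 was quantified by ELISA. Activity was fitted bidirectionally relative to the DMSO negative control baseline.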

[7] = read-out: urokinase plasminogen activator (uPA), PLAU (gene 5328); test: BSK_BE3C_uPA: BioMAP Diversity Plus: BE3C Assay for urokinase plasminogen activator (uPA) Biomarker Activity (AID 2283038); conditions: primary human bronchial epithelial cells; actives raise or lower the signal
In short: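 ELISA read-out of uPA in human lung primary bronchial epithelial cultures, 24 h post-dosing. Gain or loss of signal fitted bidirectionally relative to DMSO baseline; cytotoxicity checked in parallel cultures via SRB total protein stain.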

[8] = read-out: Urokinase-type plasminogen activator receptor (uPAR), PLAUR (gene 5329); test: BSK_BE3C_uPAR: BioMAP Diversity Plus: BE3C Assay for Urokinase-type plasminogen activator receptor (uPAR) Biomarker Activity (AID 2283039); conditions: primary human bronchial epithelial cells; actives raise or lower the signal
In short: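 Primary human bronchial epithelial cells were dosed with chemical and harvested 24 h later; uPAR was quantified by ELISA. Activity was fitted bidirectionally against DMSO as negative control and baseline.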

[9] = read-out: Interleukin-6 (IL6), IL6 (gene 3569); test: BSK_CASM3C_IL6: BioMAP Diversity Plus: CASM3C Assay for Interleukin-6 (IL6) Biomarker Activity for (AID 2283040); conditions: primary human coronary artery smooth muscle cells; actives raise or lower the signal
[10] = read-out: Tissue plasminogen activator (tPA), PLAT (gene 5327); test: BSK_BE3C_tPA: BioMAP Diversity Plus: BE3C Assay for Tissue plasminogen activator (tPA) Biomarker Activity (AID 2283041); conditions: primary human bronchial epithelial cells; actives raise or lower the signal
In short: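 Human primary bronchial epithelial cells were dosed with chemical and tPA biomarker levels measured by ELISA 24 hours later. Activity was fitted bidirectionally against DMSO as negative control and baseline.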

Measured: AC50

FC(F)(F)C(F)(F)C(F)(F)C(F)(F)C(F)(F)C(F)(F)CCI
inactive: all assays above

COc1cc(-c2nc(NC(=O)c3cc4cc(C)cc(C)c4n3CC(=O)O)sc2CCC2CCCCC2)c(OC)cc1Cl
active: [1] 1250 nM | [2] 4360 nM | [3] 1300 nM | [4] 1560 nM | [5] 4380 nM | [6] 877 nM | [7] 1030 nM | [8] 4470 nM | [9] 4700 nM | [10] 969 nM

Cc1c(C(=O)O)c(O)cc2c1C(=O)c1c(O)c([C@@H]3O[C@H](CO)[C@@H](O)[C@H](O)[C@H]3O)c(O)c(O)c1C2=O
inactive: all assays above

COc1ccc(C)cc1N
inactive: all assays above

CC(=O)OC/C=C(\C)CCC=C(C)C
inactive: all assays above

CCCCCCCC=O
inactive: all assays above

Cc1ccc(N(C)C)cc1
inactive: all assays above

CC1=C(/C=C/C(C)=C/C=C/C(C)=C/CO)C(C)(C)CCC1
active: [1] 18000 nM | [2] 31100 nM
inactive: all other assays above

COCCOC[C@H](CC1(C(=O)NC2CCC(C(=O)O)CC2)CCCC1)C(=O)Oc1ccc2c(c1)CCC2 (stereo not given in full)
inactive: all assays above

Clc1cc(Cl)c(Cl)cc1Cl
inactive: all assays above

CN1CCCC1=O
inactive: all assays above

Oc1ccc2c(c1)OC[C@@H](N1CCC(O)(c3ccc(F)cc3)CC1)[C@H]2O
inactive: all assays above

CC=Cc1ccc(O)c(OC)c1
active: [2] 7600 nM
inactive: all other assays above

Cc1ccc(C(C)C)c(O)c1
inactive: all assays above

CC(=O)C(C)=CC1C(C)=CCCC1(C)C (stereo not given)
inactive: all assays above

C=CCc1ccc(O)c(OC)c1
inactive: all assays above

C[C@]12C=CC(=O)C=C1CC[C@@H]1[C@@H]2C(=O)C[C@@]2(C)[C@H]1CC[C@]2(O)C(=O)CO
active: [9] 704 nM
inactive: all other assays above

COc1ccc2c(c1)c(CC(=O)O)c(C)n2C(=O)c1ccc(Cl)cc1
inactive: all assays above

Cc1nc(C)nc(N2C[C@@H](C)N(c3ccnc([C@@H](C)O)n3)[C@@H](C)C2)n1
inactive: all assays above

Nc1ccc(S(=O)(=O)c2ccc(N)cc2)cc1
inactive: all assays above

CCOC(=O)CCC(=O)OCC
inactive: all assays above
